Molecules are shown by their SMILES. Inconclusive results are not listed. A call without a number means that no potency is given here. Calls of active or inactive are those of the source. Calls follow the shape of the dose curve; as a rule, active = well fitted activation curve with a large enough effect; inconclusive = small, poorly fitted or top-dose-only effect; inactive = no such curve, though single readings can be large or run the other way.

The results in this text go back to PubChem BioAssay AID624331 (National Center for Advancing Translational Sciences (NCATS), 2012).

A short description of this assay: qHTS assay for re-activators of p53 using a Luc reporter: Hit Validation with no p53 Expressed. Particulars: p53-null cells, luciferase reporter counter-screen; series mostly up to 46.1 µM. A digest of the protocol:
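Without p53 expression, cells (1000/well, Opti-MEM + 10% FBS) were exposed 24 h at 37 deg C to compounds in a 1:5 series from 10 mM stock (top 46.1 µM in well). Luminescent signal read 10 min after Amplite addition; actives flag unspecific activation.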
A general note: In qHTS, concentration-response curves come from the screen itself.
Take `CNc1nnc(SCC(=O)c2cc(C)n(C3CC3)c2C)s1`: the Potency entry is “inactive”.

Take `COc1ccc(-c2csc(NCc3ccco3)n2)cc1C`: the Potency entry was “inactive”.

`COc1ccc(NC(=O)CN(C)CC(=O)Nc2ccccc2SC)cc1`: the Potency result is “inactive”.

As for `C/C(=N/NC(=S)Nc1ccccc1)c1ccc2c(c1)OCO2`, the Potency result was “inactive”.

With `O=C(Nc1nnc(-c2cccs2)o1)c1cccc(C(F)(F)F)c1`, the Potency result was “inactive”.

Turning to `Nc1nonc1-n1nnc(C(=O)N/N=C/c2cc(Br)ccc2O)c1CSC1=NCCS1`, the Potency result is “inactive”.

On to `Cc1cc(NC(=O)c2ccco2)sc1C`, for which the Potency entry is “inactive”.

For the molecule `O=C(NCCCc1ccccc1)c1cc(COc2c(F)cccc2F)on1`, the Potency entry was “inactive”.

As to `COc1cccc(/C=N/NC(=O)c2nc(-c3ccccc3)cc(-c3ccccc3)n2)c1O`, the Potency entry is “inactive”.

On to `COc1cccc(Oc2ccc(N)cn2)c1`, for which the Potency entry was “inactive”.

For `O=C(NOCc1ccccc1)c1ccccc1`, the Potency entry was “inactive”.

`O=C(NCC(=O)N1CCN(c2ncccn2)CC1)c1ccc(F)cc1`: the Potency result was “inactive”.

Consider `O=C(CNS(=O)(=O)c1cccc(Cl)c1)Nc1ccc(-c2nc3ccccc3s2)cc1`, for which the Potency result is “inactive”.

For the molecule `O=C(NN=C1CCCCCC1)c1cccs1`, the Potency entry is “inactive”.

Turning to `Cc1ccc2oc(-c3ccc(C)c(NC(=S)NC(=O)c4cccs4)c3)nc2c1`, the Potency result is “inactive”.

Consider `O=C(CSc1ccccc1)Nc1ccc(-c2nc3ccccc3[nH]2)cc1`, for which the Potency entry is “inactive”.

On to `CN(c1ccc(C(=O)COC(=O)C2CC2)cc1)S(C)(=O)=O`, for which the Potency result was “inactive”.

`C=CCOc1c(Br)cc(CNCCCN2CCOCC2)cc1OC`: the Potency result is “inactive”.

For the molecule `O=C(CNC(=O)c1cccc(F)c1)N/N=C/c1cc(Br)ccc1OC(=O)/C=C/c1ccco1`, the Potency entry is “inactive”.
